Measurements from PubChem BioAssay.
The source made the active and inactive calls. Unless noted, no rule for the calls is given here.

Assays:
[1] = HepG2 liver cancer cell viability effects, profiling panel, resazurin fluorescence, 24 h, PK04 Diversity Set (AID 1172); details: higher = more signal
[2] = basal S. cerevisiae growth modulation, no modifier, primary screen, OD600, strain BY4716, 24 h, basal condition (AID 1173); details: OD600, 24 h, higher = more signal, called active from +8 up or from −8 down
[3] = MM1S myeloma cell viability, profiling panel, resazurin fluorescence, basal, 24 h, PK04 Diversity Set (AID 1174); details: higher = more signal, called active from +8 up or from −8 down;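 also: MM1S multiple myeloma cell line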
[4] = biological target: Dihydroorotate dehydrogenase (quinone), mitochondrial (Plasmodium falciparum (isolate 3D7)) (UniProt Q08210); assay: PfDHODH enzyme inhibitors, primary screen, biochemical, C-terminal His tag, absorbance 600 nm (AID 1175); details: DCIP absorbance 600 nm, higher = more signal, called active from +8 up or from −8 down;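 also: recombinant parasite enzyme with a five histidine tag at its C terminus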
[5] = P. aeruginosa biofilm formation inhibitors, primary screen, strain PAO1, LB-PBS medium, absorbance 600 nm (AID 1176); details: P. aeruginosa PAO1 growth/biofilm, A600, 12 h; higher = more signal
[6] = S. cerevisiae RM11-1a growth modifiers, primary screen, strain RM11-1a, OD600, basal, 24 h (AID 1177); details: OD600, 24 h, higher = more signal, called active from +8 up or from −8 down;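 also: cultures grown under basal conditions with no added stressor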
[7] = E. coli acrAB mutant growth effects, primary screen, E. coli filamentation inducers, strain DRC39, OD650, 24 h (AID 1178); details: higher = more signal, called active from +8 up or from −8 down;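 also: growth measured as culture turbidity by optical density at 650 nm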
[8] = E. coli acrAB mutant growth effects, primary screen, E. coli filamentation inducers, strain DRC39, OD650, 48 h (AID 1179);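 also: screen aims at cell division blockers that make cells filament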; details: E. coli DRC39 delta-acrAB growth, higher = more signal, called active from +8 up or from −8 down
[9] = RPMI8226 myeloma cell viability, profiling panel, resazurin fluorescence, basal, 24 h, PK04 Diversity Set (AID 1180); details: higher = more signal;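 also: RPMI8826 multiple myeloma cell line at 5000 cells per well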
[10] = biological target: E3 ubiquitin-protein ligase XIAP (Homo sapiens) (UniProt P98170); assay: XIAP binders, primary screen, biophysical, small-molecule microarray, fluorescence 635 nm (AID 1181); details: small-molecule microarray binding, higher = more signal;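 also: score merges 667 nm emission and signal to noise over triplicate slides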
[11] = test system: XIP peptide (Xip251-270) binding; assay: small-molecule binders of XIP peptide, primary screen, biochemical, small-molecule microarray, fluorescence 635/667 nm, 0.1 µg/mL protein (AID 1182); details: fluorescent protein binding, 635 nm, higher = more signal, called active from +8 up or from −8 down
XIP peptide (Xip251-270) = assay: small-molecule binders of XIP peptide, primary screen, biochemical, small-molecule microarray, fluorescence 635/667 nm, 0.5 µg/mL protein (AID 1183); details: small-molecule microarray binding, fluorescence 635 nm; higher = more signal
[12] = Plasmodium falciparum growth inhibition, primary screen, strain 3D7, DAPI fluorescence, 100 nL (AID 1184);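 also: parasites grown inside human red blood cells in medium with human serum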; details: P. falciparum 3D7 growth, 3 d, higher = more signal
[13] = biological target: Homeobox protein Hox-A13 (Mus musculus) (UniProt Q62424); assay: inhibitors of HoxA13-DNA binding, primary screen, biochemical, fluorescence polarization, labeled oligonucleotide (AID 1185); details: 15 min, higher = more signal, called active from +8 up or from −8 down
[14] = inhibitors of hydroxyurea-induced Chk1 phosphorylation, primary screen, imaging, HeLa, phospho-Chk1 antibody, percent positive cells (AID 1186); details: hydroxyurea-induced phospho-Chk1 immunofluorescence imaging, higher = more signal
[15] = inhibitors of hydroxyurea-induced Chk1 phosphorylation, primary screen, imaging, HeLa, phospho-Chk1 nuclear intensity (AID 1187); details: hydroxyurea-induced phospho-Chk1 immunofluorescence imaging, higher = more signal

Chain of E3 ubiquitin-protein ligase XIAP (Homo sapiens) (P98170 whole entry, looked up): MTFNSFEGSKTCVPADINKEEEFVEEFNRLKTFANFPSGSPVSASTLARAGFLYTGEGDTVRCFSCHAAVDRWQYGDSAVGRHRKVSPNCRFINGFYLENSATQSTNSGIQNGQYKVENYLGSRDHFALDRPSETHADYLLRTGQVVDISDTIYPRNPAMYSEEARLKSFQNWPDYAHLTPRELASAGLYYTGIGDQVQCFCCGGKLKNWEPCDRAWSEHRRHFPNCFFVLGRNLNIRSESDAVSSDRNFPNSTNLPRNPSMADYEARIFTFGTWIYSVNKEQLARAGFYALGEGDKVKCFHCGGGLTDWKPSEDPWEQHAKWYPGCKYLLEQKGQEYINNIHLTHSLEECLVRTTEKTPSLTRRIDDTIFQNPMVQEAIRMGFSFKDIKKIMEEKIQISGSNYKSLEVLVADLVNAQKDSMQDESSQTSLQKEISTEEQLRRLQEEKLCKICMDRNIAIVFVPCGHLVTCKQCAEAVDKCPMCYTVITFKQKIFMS
Chain of Homeobox protein Hox-A13 (Mus musculus) (Q62424 whole entry, looked up): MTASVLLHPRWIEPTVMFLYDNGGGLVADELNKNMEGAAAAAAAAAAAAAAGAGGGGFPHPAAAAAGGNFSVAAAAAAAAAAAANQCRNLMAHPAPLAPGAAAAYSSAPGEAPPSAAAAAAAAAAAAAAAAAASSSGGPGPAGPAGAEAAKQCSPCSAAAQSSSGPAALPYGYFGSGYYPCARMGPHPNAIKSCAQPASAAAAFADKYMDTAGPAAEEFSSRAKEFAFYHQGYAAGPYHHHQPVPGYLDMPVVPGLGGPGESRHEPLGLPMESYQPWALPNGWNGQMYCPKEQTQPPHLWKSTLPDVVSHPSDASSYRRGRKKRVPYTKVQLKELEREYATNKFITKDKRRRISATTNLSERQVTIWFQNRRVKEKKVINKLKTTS
Chain of Dihydroorotate dehydrogenase (quinone), mitochondrial (Plasmodium falciparum (isolate 3D7)) (Q08210 whole entry, looked up): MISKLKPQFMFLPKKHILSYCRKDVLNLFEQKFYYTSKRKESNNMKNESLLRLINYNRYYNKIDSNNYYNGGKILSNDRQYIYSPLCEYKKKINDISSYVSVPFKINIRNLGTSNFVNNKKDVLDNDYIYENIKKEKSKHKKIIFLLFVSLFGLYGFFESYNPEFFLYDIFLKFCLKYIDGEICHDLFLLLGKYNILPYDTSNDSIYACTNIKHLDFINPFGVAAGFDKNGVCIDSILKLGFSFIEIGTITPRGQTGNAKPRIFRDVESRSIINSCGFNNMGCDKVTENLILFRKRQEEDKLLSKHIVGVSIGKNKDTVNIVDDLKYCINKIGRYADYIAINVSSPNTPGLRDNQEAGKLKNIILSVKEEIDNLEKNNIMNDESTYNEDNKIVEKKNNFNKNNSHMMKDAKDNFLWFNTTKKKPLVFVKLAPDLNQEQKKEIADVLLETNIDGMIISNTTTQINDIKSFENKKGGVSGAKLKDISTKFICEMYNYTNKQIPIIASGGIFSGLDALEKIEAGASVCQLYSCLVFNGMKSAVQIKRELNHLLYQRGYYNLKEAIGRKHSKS

SMILES | z-score [1] | z-score [2] | z-score [3] | composite z-score [4] | z-score [5] | z-score [6] | z-score [7] | z-score [8] | z-score [9] | composite z-score [10] | composite z-score [11] | composite z-score (XIP peptide (Xip251-270)) | z-score [12] | z-score [13] | z-score [14] | z-score [15]
C=C(COC)/C(=C/C[C@H](OC(C)=O)c1ccc(CO)o1)c1cc(C(=O)OC)ccc1OC | -0.613 | -0.0209 (inactive) | -0.891 (inactive) | -6.52 (inactive) | -0.317 (inactive) | -0.253 (inactive) | -1.38 (inactive) | -0.816 (inactive) | -0.746 | 0.0101 | 0.443 (inactive) | -0.257 | -2.07 | -4.87 (inactive) | -0.45 (inactive) | -0.735 (inactive)
CCc1cccc(NC(=O)O[C@H]2[C@H](OC(=O)Nc3ccccc3-c3ccccc3)[C@@H](OC(=O)Nc3ccccc3-c3ccccc3)[C@@H](OC)O[C@@H]2CO)c1 | -4.43 | 0.972 (inactive) | -4.83 (inactive) | 0.153 (inactive) | 0.0279 (inactive) | 0.924 (inactive) | -1.04 (inactive) | -0.361 (inactive) | -5.09 | 0.19 | 1.04 (inactive) | 0.859 | -1.8 | -2.99 (inactive) | 0.167 (inactive) | 0.62 (inactive)
C[N+](C)(C)CCCCNC(=O)[C@@H]1C[C@@H]2C(=O)N[C@@H](Cc3ccccc3)C(=O)N2[C@@H]1c1cccc(OCCO)c1 | -0.278 | -0.143 (inactive) | 0.548 (inactive) | -24.9 (active) | -0.226 (inactive) | 0.145 (inactive) | 0.994 (inactive) | 1.31 (inactive) | 0.0965 | -0.138 | 1.09 (inactive) | 0.645 | -0.421 | -2.57 (inactive) | 0.367 (inactive) | 0.276 (inactive)
O=C(OCc1ccccc1)C1=CCC2c3[nH]c4ccccc4c3C(=O)C1N2S(=O)(=O)c1ccccc1[N+](=O)[O-] (stereo not given) | -0.106 | 1.57 (inactive) | -1.2 (inactive) | -0.386 (inactive) | 0.381 (inactive) | 0.714 (inactive) | -1.04 (inactive) | -1.43 (inactive) | -0.878 | -0.113 | -0.0884 (inactive) | -0.0191 | -1.07 | -1.47 (inactive) | -0.824 (inactive) | -1.44 (inactive)
CC(C)C[C@@H]1NC(=O)[C@@H]2C[C@H](C(=O)NCc3ccc(F)cc3)[C@H](c3cccc(OCCO)c3)N2C1=O | 0.137 | -0.929 (inactive) | 0.279 (inactive) | -1.26 (inactive) | 0.475 (inactive) | -0.694 (inactive) | 1.46 (inactive) | 1.48 (inactive) | 0.919 | -0.052 | 0.832 (inactive) | 0.421 | 0.124 | -3.95 (inactive) | 0.465 (inactive) | 0.554 (inactive)
O[C@@H](Cc1ccccc1)[C@H]1C2C=CCCC=C2CN1Cc1cccc(Cl)c1 (stereo not given in full) | 0.318 | -4.3 (inactive) | -0.686 (inactive) | -0.255 (inactive) | 1.27 (inactive) | -0.068 (inactive) | 0.779 (inactive) | 0.73 (inactive) | -0.0704 | -0.365 | 0.164 (inactive) | 0.421 | 0.461 | -7.63 (inactive) | 0.415 (inactive) | 0.0708 (inactive)
[N-]=[N+]=NCc1ccccc1[C@@H]1OC(c2ccc(OCCCO)cc2)=N[C@]1(Cc1ccccc1)C(N)=O | 0.854 | -2.19 (inactive) | -0.422 (inactive) | -0.717 (inactive) | 0.177 (inactive) | 0.895 (inactive) | 0.671 (inactive) | -0.492 (inactive) | -0.0348 | 0.319 | 0.906 (inactive) | 0.689 | -2.13 | -3.49 (inactive) | -0.395 (inactive) | -0.0798 (inactive)
C=CCOC(=O)[C@@H]1[C@H]2C(=O)O[C@H](c3ccccc3)[C@H](c3ccccc3)N2[C@H](c2ccc(OCCOC(=O)[C@@H]3C[C@@H]4C(=O)NCC(=O)N4[C@@H]3c3ccc(O)cc3)cc2)[C@@]12C(=O)Nc1ccc(I)cc12 | 0.978 | 0.286 (inactive) | 1.11 (inactive) | -0.365 (inactive) | 0.118 (inactive) | 1.38 (inactive) | 0.202 (inactive) | -0.515 (inactive) | 1.3 | 0.164 | 0.549 (inactive) | 0.849 | -1.77 | -0.29 (inactive) | 0.273 (inactive) | 0.702 (inactive)
CCOC(=O)C[C@H]1[C@H](OC(=O)c2cc3ccccc3oc2=O)[C@@H](NC(=O)c2ccccc2)c2cc(OCCCO)ccc2N1C(=O)c1ccc2ccccc2n1 | -0.359 | -0.594 (inactive) | -1.04 (inactive) | 0.542 (inactive) | -0.246 (inactive) | -0.5 (inactive) | -0.741 (inactive) | -1.2 (inactive) | -1.16 | -0.28 | -0.0302 (inactive) | 0.503 | -0.566 | -3.63 (inactive) | 0.091 (inactive) | 0.0741 (inactive)
CCOC(=O)C[C@H]1[C@H](OC(=O)c2ccc(C(=O)c3ccccc3)cc2)[C@@H](NC(=O)c2ccc3ccccc3c2)c2cc(OCCCO)ccc2N1C(=O)Cc1ccc(OC)cc1 | -0.0265 | -0.291 (inactive) | 0.238 (inactive) | -0.148 (inactive) | -0.382 (inactive) | 0.4 (inactive) | -0.276 (inactive) | 0.471 (inactive) | 0.287 | -0.12 | 0.135 (inactive) | -0.011 | -1.06 | -1.59 (inactive) | -0.0477 (inactive) | -0.0525 (inactive)
